Source: PubChem
BAZ2B block: qHTS Assay for Inhibitors of BAZ2B | Bromodomain adjacent to zinc finger domain protein 2B (Homo sapiens), Q9UIF8 | AlphaScreen BAZ2B-H3K14Ac peptide displacement | Potency, µM (top dose mostly 114 µM), most hits filed as inhibitors | 360,000 compounds, 4.4% hits; also: nearly all actives have a fitted effect of over 60% in size
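Inhibition is scored as reduced AlphaScreen emission. The BAZ2B/b-H3(5-23)K14Ac complex (50 nM each) in PBS pH 7.4, 0.01% Tween-20 meets compound (up to 110 uM) for 30 min at RT before bead addition.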
Six1-Eya2 blk: qHTS Assay for Inhibitors of the Six1/Eya2 Interaction; Homeobox protein SIX1 (Homo sapiens) + Protein phosphatase EYA2 (Homo sapiens), …; AlphaScreen GST-Six1/His-Eya2 binding, biochemical; active compounds read low; activity change, % (no concentration beside the values); 360,000 compounds, 0.56% hits; AID 651725, 2012; in the data active = activity change below about -65%; inconclusive = mostly about -30% to -63%
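Six1/Eya2 binding was read as AlphaScreen signal after compounds were pinned into GST-Six1 plus His-tagged Eya2 (5X stock 250/500 nM) in pH 8.0 Tris/NaCl/TCEP buffer, beads added, then incubated 1 h, 37 C, dark.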
CtBP-E1A blk: qHTS Assay for Inhibitors of the CtBP/E1A Interaction; AlphaScreen GST-E1A/His-CtBP binding, 1536-well; active compounds read low; activity change, % (test concentration not listed); 340,000 compounds, 0.49% hits; in the data active = activity change below about -65%; inconclusive = mostly about -30% to -63%
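AlphaScreen with 125 nM GST-E1A and 125 nM His-CtBP (5X stocks) in Tris pH 8.0, 300 mM NaCl, BSA, Tween 20, TCEP. Compounds preincubated 2 h at 37 deg C, then glutathione donor/nickel acceptor beads added for 1 h at 37 deg C in dark.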
HP1b chromo inh: HTS for Inhibitors of HP1-beta Chromodomain Interactions with Methylated Histone Tails. AlphaScreen HP1-beta / biotin-H3K9me3 peptide binding. AID 540317, 2011. 390,000 compounds, 0.56% hits. Chromobox protein homolog 1 (Homo sapiens), P83916. Potency, µM (titrated, usually from 114 µM), hits mostly inhibitors; also: nearly all actives have a fitted effect of over 70% in size
Target sequence (P83916 whole entry, looked up): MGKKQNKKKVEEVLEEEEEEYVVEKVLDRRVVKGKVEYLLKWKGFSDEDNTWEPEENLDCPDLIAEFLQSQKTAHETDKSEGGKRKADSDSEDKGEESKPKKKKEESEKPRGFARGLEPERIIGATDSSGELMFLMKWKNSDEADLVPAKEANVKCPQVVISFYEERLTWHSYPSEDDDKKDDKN
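Compound inhibition of the preformed complex between 50 nM HP1-beta and 50 nM biotinylated H3K9me3 peptide was read by AlphaScreen. Buffer was PBS pH 7.4 with 0.01% Tween-20. Incubations ran 30 min at room temperature, with 10 ug/mL donor/acceptor beads.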
JMJD2A Tudor: qHTS Assay for Inhibitors of JMJD2A-Tudor Domain; AID 504339, 2011; 390,000 compounds, 4.4% hits; Lysine-specific demethylase 4A (Homo sapiens), O75164; Potency, µM (highest dose often 114 µM), actives largely listed as inhibitors; AlphaScreen JMJD2A-Tudor / H3K4me3 peptide binding; also: nearly all actives have a fitted effect of over 50% in size
G9a block: qHTS Assay for Inhibitors of Histone Lysine Methyltransferase G9a. Potency, µM (top dose mostly 102 µM), usual class: inhibitors. G9a H3K9 monomethylation, AlphaScreen, 2 h. Histone-lysine N-methyltransferase EHMT2 (Homo sapiens), Q96KQ7. 350,000 compounds, 8.8% hits; also: nearly all actives have a fitted effect of over 75% in size
Target sequence (Q96KQ7 913-1193 limits assumed): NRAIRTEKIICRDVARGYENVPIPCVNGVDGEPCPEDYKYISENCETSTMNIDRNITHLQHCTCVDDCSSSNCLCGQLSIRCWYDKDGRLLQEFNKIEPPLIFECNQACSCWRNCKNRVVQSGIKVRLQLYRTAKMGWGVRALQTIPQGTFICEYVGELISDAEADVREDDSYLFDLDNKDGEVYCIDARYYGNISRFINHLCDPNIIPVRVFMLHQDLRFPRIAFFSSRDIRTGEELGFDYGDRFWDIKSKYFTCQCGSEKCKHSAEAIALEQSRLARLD
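Using a bead-based AlphaScreen, monomethylated H3K9 product from 2 h room-temperature reactions (G9a 20 nM, peptide 500 nM, SAM 20 uM) was detected with 0.5 ug/mL rabbit anti-H3K9me1 antibody.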
Hits are given with their value; – = inactive; ? = inconclusive; · = not tested or not shown; [ ] = another dose, or the depositor's remark. Only some compounds are listed: those with a hit (about 10% of all), similar ones and a draw of the others. Unless noted, calls follow the shape of the dose curve; as a rule, active = well fitted inhibition curve with a large enough effect; inconclusive = small, poorly fitted or top-dose-only effect; inactive = no such curve, though single readings can be large or run the other way.

SMILES	BAZ2B block	Six1-Eya2 blk	CtBP-E1A blk	HP1b chromo inh	JMJD2A Tudor	G9a block
O=C(/C=C/c1ccco1)NCC(=O)N/N=C/c1ccc(Cl)cc1	–	–	–	–	–	–
O=C(NCCCN1CCOCC1)/C(=C/c1ccc(-c2cccc([N+](=O)[O-])c2)o1)NC(=O)c1ccccc1	·	–	–	·	·	·
O=C(NCc1cccs1)c1nc(-c2cccs2)no1	–	–	·	–	–	–
O=C(OCc1ccc(Br)cc1)c1ccncc1	–	–	·	–	–	·
CCN(CC)C(=O)c1ccc2c(c1)N(Cc1ccccc1F)C(=O)c1ccccc1S2=O (centres undefined)	–	·	·	–	–	–
COc1ccc(N(C(=O)c2cccc(C)c2)S(=O)(=O)c2ccc(C)cc2)cc1	–	·	·	–	–	–
COc1ccc(CN2CCNC(=O)C2CC(=O)NCCc2nc(C)c(C)s2)cc1C (centres undefined)	–	–	–	–	?	44.7µM
C/C(=N\NC(=O)c1nnn(-c2nonc2N)c1CN(C)c1ccccc1)c1ccc(O)cc1	–	–	–	–	–	–
CCn1nnc2c(N3CCCC3)ncnc21	·	·	·	?	–	·
COc1ccccc1C1(CC(=O)N2CCOCC2)CCOC(C(C)C)C1 (centres undefined)	?	–	–	–	–[11.4 µM]	50.1µM
O=C(CSc1nnc(-c2ccc(Cl)cc2)n1Cc1ccco1)Nc1ccc2c(c1)OCCO2	–	–	–	–	–	44.7µM
Cc1cc(C)n2ncc(C(=O)Nc3ccccc3)c2n1	·	·	·	·	–	·
Cc1ccc(NC(=O)CSc2ccccc2)cc1S(=O)(=O)N1CCCCC1	–	–	–	–	–	–[12.7 µM]
CC(C)n1c(SCCCc2ccccc2)nc2c1c(=O)[nH]c(=O)n2C	–	–	–	–	–	35.5µM
CCn1c2ccccc2c2nnc(SCC(=O)N(C)C3CCS(=O)(=O)C3)nc21 (centres undefined)	–	–	–	–	–	?
CCc1nnc(NC(=O)CCS(=O)(=O)Cc2ccccc2)s1	–	–	–	–	–	50µM
O=C1CCCN1CCCNCC(=O)N1c2ccccc2Sc2ccccc21	22µM	–	–	?	10µM	?
Cc1ccc(-n2nc3c(N4CCC(C(=O)NC5CCCCC5)CC4)nnc(C)c3c2C)cc1	–	·	·	–	–	–
CCOc1ccc(OCCC(=O)OCC(=O)N2CCN(S(=O)(=O)c3ccc(C)cc3)CC2)cc1	–	–	–	–	–	56.2µM
O=C1/C(=C\c2ccc(Cl)c(Cl)c2)CN(C(=O)CCN2CCOCC2)C/C1=C/c1ccc(Cl)c(Cl)c1	·	–	–	–	35µM	·
O=[N+]([O-])/C=C/c1cc2ccccc2[nH]1	–	–	·	–	–	17.8µM
Cc1ccc(NC(=O)Cn2c(O)c(N=NS(=O)(=O)c3ccc(C)cc3)c3ccccc32)cc1	–	–	–	–	25µM	2.5µM
Cn1cc(C(c2ccccc2OCC(=O)O)c2cn(C)c3ccccc23)c2ccccc21	50.1µM	?	–	?	14.1µM	–
COc1ccc(C(=O)N(Cc2cc(OC)c(OC)c(OC)c2)C2CCS(=O)(=O)C2)cc1Cl (centres undefined)	–	·	·	–	–	–
O=C(NCCc1ccccc1)C(=O)Nc1nccs1	–	–	–	–	–	?
SMILES	BAZ2B block	Six1-Eya2 blk	CtBP-E1A blk	HP1b chromo inh	JMJD2A Tudor	G9a block
Cc1cccc(N2C(=O)CCC2=O)c1	–	–	–	–	–	–
c1ccc2c(NCCCN3CCOCC3)c3ccccc3nc2c1	–	·	·	·	·	50µM
Cc1ccc(NC(=O)CCc2c(C)nc3ncnn3c2C)cc1	–	–	–	–	–	–
CCN(CC)c1ccc(NC(=O)CCN2C(=O)c3ccccc3S2(=O)=O)c(C)c1	–	–	–	–	–	8.9µM
COc1ccccc1CNS(=O)(=O)c1ccc(-n2cnnn2)c(OC)c1	–	–	–	–	–	28.2µM
CN(Cc1cccs1)C(=O)/C=C/c1ccccc1[N+](=O)[O-]	–	–	–	–	–	–
CCn1cc(C(=O)NCCc2ccc(Cl)cc2)c(=O)c2cc(S(=O)(=O)N3CCc4ccccc4C3)ccc21	·	·	·	–	–	–
CCOC(=O)c1ccc(CC(=O)c2oc3cc(O)ccc3c2C)o1	?	–	–	–	?	?
CCOC(=O)c1[nH]c(C)c(C(=O)NCC2CCCO2)c1C (centres undefined)	–	–	–	–	–	–[2.33 µM]
Cc1ccc(N(CC(=O)N2CCN(c3ccc(Cl)cc3)CC2)S(=O)(=O)c2c(C)noc2C)cc1	·	·	·	–	?	–
COCCCNC(=S)NNC(=O)c1csc(C)n1	79.4µM	-78.4	·	–	–	–
Cc1ccc(NC(=O)CC(N)=S)cc1	–	–	·	–	8.9µM	·
CN1CCN(C(=S)c2ccc(Br)cc2)CC1	–	–	–	–	–	20µM
CCOc1ccc(Oc2ccc(S(=O)(=O)N3CCOCC3)cc2NC(=O)C2=COCCO2)cc1	–	–	–	–	–	–[2.33 µM]
CCCCCCCCS(=O)C1CCS(=O)(=O)C1 (centres undefined)	–	–	–	–	–	40µM
CCN(CC(=O)NCc1ccc(F)cc1)C(=O)CN1CCN(c2ccc(OC)cc2)CC1	18µM	–	–	18µM	0.89µM	7.9µM
Cc1cccc(CCNC(=O)c2sc3nc4n(c(=O)c3c2C)CCCC4)c1	–	·	·	–	–	?
C[C@@H](O)C1NC(=O)[C@H](CCCCN)NC(=O)c2cc([N+](=O)[O-])cc(I)c2OCC[C@@H](C(N)=O)NC1=O (some centres undefined)	?	–	·	–	56µM	8.9µM
CCOc1cccc(-c2nnc3sc(-c4cc(OC)c(OC)c(OC)c4)nn23)c1	–	–	–	–	–	79.4µM
Nc1c(C(=O)NCc2ccco2)sc2nc3c(cc12)C(=O)CCC3	?	–	–	–	56.2µM	?
CN1CCN(Cc2nc3ccccc3c(=O)n2Cc2nc(-c3ccc([N+](=O)[O-])cc3)cs2)CC1	–	–	–	?	20µM	22µM
CCCCOc1ccc(C2c3c(oc4ccccc4c3=O)C(=O)N2c2nc(C)c(C(=O)OCC)s2)cc1OC (centres undefined)	–	·	·	–	–	–
CCC(=O)Nc1ccc(N2CCOCC2)c(S(=O)(=O)Nc2ccc(Cl)cc2)c1	–	–	–	?	79µM	?
